# Screens: PubChem, Broad Institute
# Rows were chosen to be rich in hits. Some 3.2% of all compounds tested hit in one or more screens of this group.
# PGC1a acetyl inh: lowers PGC1a acetylation signal in U2OS cells | AlphaScreen anti-acetyl-lysine; with virally co-expressed GCN5 acetyltransferase | 350,000 tested, 0.17% active | inhibition, % at 15.6 µM;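 active = every replicate shows inhibition of at least 40%; inconclusive = mean inhibition at least 40% but some replicate below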;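 note: 0% = neutral control wells and 100% = positive control wells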
# DENV2 CPE: protects cells from dengue virus 2 cytopathic effect | DENV2-infected cells, cytopathic effect rescue, plate reader | CPE inhibition, % at 9.99 µM | 350,000 tested, 1.7% active | AID 651640; in the data active = CPE inhibition above about 20%, passing the limit was not always enough; inconclusive = no clear call, values can overlap the other calls; tested in BHK-21 cells;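 note: 0% = median of neutral control wells and 100% = median of positive control wells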
# ERAP1 inh: blocks human ERAP1 aminopeptidase activity | Q9NZ08 | inhibition, % at 10.7 µM | 340,000 tested, 0.15% active | recombinant ERAP1, Leu-AMC fluorescence, 60 min;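 active = mean replicate inhibition of at least 30%, or all replicates individually reaching that 30% level; inactive = mean below 30% and not every replicate reaching it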;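 note: 0% = neutral control wells and 100% = L-leucinethiol positive control wells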
# Target sequence (Q9NZ08 whole entry, looked up): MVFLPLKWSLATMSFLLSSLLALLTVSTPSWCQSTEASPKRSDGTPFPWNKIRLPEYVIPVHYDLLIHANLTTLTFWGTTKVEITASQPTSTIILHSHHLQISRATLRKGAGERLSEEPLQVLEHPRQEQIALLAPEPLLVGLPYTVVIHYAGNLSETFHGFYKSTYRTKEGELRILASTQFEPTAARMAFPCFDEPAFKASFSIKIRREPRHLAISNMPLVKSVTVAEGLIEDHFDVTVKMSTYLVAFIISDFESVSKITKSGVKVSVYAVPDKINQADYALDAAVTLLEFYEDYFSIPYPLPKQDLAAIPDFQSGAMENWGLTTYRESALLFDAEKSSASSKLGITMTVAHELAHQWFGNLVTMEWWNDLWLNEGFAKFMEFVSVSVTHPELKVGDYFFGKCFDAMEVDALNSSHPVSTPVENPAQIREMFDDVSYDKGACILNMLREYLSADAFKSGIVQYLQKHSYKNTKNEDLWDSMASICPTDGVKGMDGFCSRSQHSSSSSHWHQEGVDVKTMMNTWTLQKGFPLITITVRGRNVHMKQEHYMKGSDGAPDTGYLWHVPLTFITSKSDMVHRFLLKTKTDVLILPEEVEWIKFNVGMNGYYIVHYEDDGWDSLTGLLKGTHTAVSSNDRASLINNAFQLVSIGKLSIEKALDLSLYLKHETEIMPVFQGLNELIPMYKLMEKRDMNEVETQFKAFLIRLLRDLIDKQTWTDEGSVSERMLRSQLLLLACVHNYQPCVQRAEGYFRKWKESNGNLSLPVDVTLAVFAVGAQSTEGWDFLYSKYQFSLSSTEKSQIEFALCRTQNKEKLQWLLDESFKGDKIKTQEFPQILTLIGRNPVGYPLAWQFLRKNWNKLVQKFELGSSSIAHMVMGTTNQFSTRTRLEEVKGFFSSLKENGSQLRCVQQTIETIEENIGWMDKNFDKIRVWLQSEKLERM
# rRNA inh HTS: inhibitors of bacterial rRNA selective over humanized ribosomes | E. coli WT GFP vs humanized-ribosome RFP mutants, fluorescence, 24 h; hits give low values; DMSO median 0, no signal -100 | GFP signal change (wild-type ribosome), % (concentration not given with the values) | 350,000 tested, 1.6% active;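 active = significant combined selectivity score with lowered wild-type GFP, culture density cut under 30%, mutant RFP and density less affected; inactive = any of these conditions unmet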
# CaV13 ICDI inh: Primary screen for inhibitors of IQ motif and Ca2+-dependent inactivation inhibitor domain binding in CACNA1D, Förster resonance energy transfer in living cells, … | HEK cells, CFP/YFP FRET ICDI-IQ, plate reader, 10 min; percent FRET-ratio fall versus neutral wells | inhibition, % at 12.3 µM | 340,000 tested, 0.098% active | AID 743397;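 active = mean replicate inhibition of at least 30% and at least 1% of replicates passing that level; inconclusive = only one of the two criteria is met; inactive = neither criterion is met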;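 note: 0% = median of the neutral control wells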
# GSIS activator: GLuc luminescence reporter in INS-1E cells, primary screen for activators of glucose-dependent secretion of insulin | 370,000 tested, 0.61% active | INS-1E GLuc reporter insulin secretion, 2-3 h | AID 743287 | activation, % at 16.6 µM;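 active = lowest replicate activation of at least 40%, so every replicate reaches that level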;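 note: 0% = median of neutral control wells and 100% = median of IBMX positive control wells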
# * marks the source's active call; other numbers are inactive results; ? = inconclusive; . = not tested or not shown; ! = not confirmed by another sample.
SMILES,PGC1a acetyl inh,DENV2 CPE,ERAP1 inh,rRNA inh HTS,CaV13 ICDI inh,GSIS activator
O=C(C1CCCCC1)N1CC2(C1)[C@@H](c1ccccc1)[C@@H](CO)N2Cc1nccs1,.,28*,1,-4,.,-12
COc1ccc(C(c2sc3ncnn3c2O)N2CC(C)OC(C)C2)cc1OC (stereo not drawn),.,75*,3,1,-1,.
CCCN1C(=O)/C(=C/c2ccc3c(c2)OCO3)NC1=S,.,.,0,-24*,19,21
CNC(=O)C[C@H]1CC[C@H]2[C@H](COc3ccc(NC(=O)Nc4cc(C)cc(C)c4)cc3C(=O)N2C)O1,-4,46*,0,1,.,-7
O=C(CN1C(=O)C2C3C=CC(C3)C2C1=O)OCC(=O)c1ccc([N+](=O)[O-])cc1 (stereo not drawn),.,0,-2,-2,-3,12
CCCC(=O)Nc1ccc2c(c1)OC[C@H](C)N(C(=O)c1ccccn1)C[C@@H](C)[C@H](OC)CN(C)C2=O,-9,22*,-3,-1,.,-2
O=C(CCCSc1nc2ccccc2[nH]1)NC(c1ccccc1)c1ccccc1,.,-1,1,-40*,-5,-12
O=C(CSc1nc2ccccc2c(=O)n1CC1CCCO1)NCc1ccccc1 (stereo not drawn),-5,-4,-3,2,-7,143*
N/C(=N\OC(=O)Cc1ccccc1)c1cccnc1,.,.,.,.,-4,.
O=C(C[C@H]1C=C[C@@H](NC(=O)CC2CC2)[C@H](CO)O1)NCC(F)(F)F,-3,-4,-2,-1,.,4
O=C(N[C@@H]1CC[C@H](CC(=O)N2CCCCC2)O[C@H]1CO)c1ccc2c(c1)OCO2,-1,13,-1,-5,.,-7
NC(=O)[C@@H]1[C@H]2C(=O)O[C@H](c3ccccc3)[C@H](c3ccccc3)N2[C@H](c2ccc(O)cc2)[C@@]12C(=O)Nc1ccc(C#CC3=CCCCC3)cc12,5,15,2,.,.,.
CC(C)Oc1ccc(C(=O)CCN2CCOCC2)cc1,.,10,-4,15,-4,51*
COc1ccc(S(=O)(=O)Nc2cccc3c2O[C@H](CN(C)S(=O)(=O)c2ccc(OC)cc2)[C@H](C)CN([C@H](C)CO)C3=O)cc1,.,.,-2,-2,.,0
CC(=O)N(C)C[C@H]1Oc2cc(C#Cc3ccncc3)ccc2S(=O)(=O)N([C@@H](C)CO)C[C@@H]1C,-2,17,-1,0,.,1
O=C(C[C@H]1CC[C@H](NC(=O)c2cccc(F)c2)[C@@H](CO)O1)NCc1ccccc1,2,2,-2,-5,.,-3
COc1ccc(-c2nc(NCCCN(C)C)c3ccccc3n2)cc1,-10,30*,-1,2,-3,5
Cc1ccc2nc(-c3ccc(NC(=O)COC(=O)c4ccc(Br)o4)cc3)sc2c1,.,.,.,.,-6,1
O=S(=O)(NCCC1=CCCCC1)c1ccccc1Br,.,1,-2,-23,-4,-12
CC(C)C#Cc1ccc2c(c1)O[C@@H](CN(C)Cc1ccccc1)[C@@H](C)CN([C@@H](C)CO)S2(=O)=O,99*,2,2,-5,.,-12
CO[C@@H]1CN(C)C(=O)c2cc(NC(=O)c3cccc(F)c3)ccc2OC[C@@H](C)N(C(C)=O)C[C@H]1C,3,.,.,1,.,-5
C(=Cc1cccnc1)c1ccncc1,3,-4,3,5,-6,24
Cc1cc(Nc2ccccc2)nc(NCc2ccccc2)n1,.,-1,-2,-55,-2,-32
Cc1ccc(Cl)cc1N1CCN(CC(O)COC(C)C)CC1 (stereo not drawn),-3,33*,7,-15,-4,17
S=P(N1CC1)(N1CC1)N1CC1,1,42*,53*,15,-5,.
